Compound activity from PubChem.
Hits are enriched below; roughly 3.3% of the tested compounds scored in any of these assays.
esBAF inh: inhibitors of esBAF chromatin remodeling in mouse ES cells | Bmi1-luciferase knock-in reporter, 24 h; 100% = twice the neutral-well signal | hit rate 2% among 350,000 | AID 602393 | reporter increase, % at 12.5 µM; in the data active means activation above about 40%;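 further: a rise in the Bmi1 reporter signal indicates esBAF inhibition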
697 NFkB inh: inhibitors of the PMA/ionomycin-induced NF-kB reporter in 697 B cells; 697 B-cell NF-kB luciferase reporter, 16 h; hit rate 0.33% among 330,000; inhibition, % at 4 µM; in the data active means inhibition above about 35%
SMARCA2 activ: increases SMARCA2 function in MMTV reporter cells; MG213 cells, MMTV-luciferase reporter, dexamethasone, overnight; activation, % at 9.1 µM; hit rate 1% among 370,000; AID 652017; in the data active means activation above about 7.8%
Jurkat NFkB inh: inhibitors of the PMA/ionomycin-induced NF-kB reporter in Jurkat cells. PMA/ionomycin-induced NF-kB luciferase reporter, luminescence. inhibition, % at 4 µM. hit rate 0.53% among 330,000. AID 435003; in the data active means inhibition above about 50%
Gli-Sufu antag: antagonists of Gli-Sufu signaling | inhibition, % at 5 µM | Sufu-KO-LIGHT fibroblasts, Gli luciferase reporter luminescence | hit rate 0.74% among 340,000 | AID 588413;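 active means inhibition above about 55%, limit read from the data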
697 NFkB conf: inhibitors of the PMA/ionomycin-induced NF-kB reporter in 697 B cells, retest; 697 B-cell NF-kB luciferase, 16 h; inhibition, % at 4 µM; hit rate 35% among 2,000; AID 449746; shares compounds with 697 NFkB inh; in the data active means inhibition mostly above about 28%, no sharp cut-off; inactive means mostly below about 22%
Each line names hits and unclear results; the compound was inactive in the other large screens (follow-up assays come after a bar, where shown).

CCOc1ccc2nc(NC(=O)c3ccco3)sc2c1	none (no result: Gli-Sufu antag) | 697 NFkB conf inactive
C/C(CC(=O)Nc1ccc2c(c1)OCO2)=N\NC(=O)c1ccc(N)cc1	none (no result: esBAF inh)
CCc1[nH]nc2c1C(c1ccc(Br)s1)C(C#N)=C(N)O2 (stereo not given)	697 NFkB inh 43.1 (no result: esBAF inh) | 697 NFkB conf inactive
CCc1ccc(NC(=O)[C@H](Cc2c[nH]c3ccccc23)NC(=O)[C@@H]2Cc3ccccc3CN2)cc1	none | 697 NFkB conf inactive
CCC(CO)Oc1cc(NCc2ccccc2O)c2ncn(C(C)C)c2c1 (stereo not given)	697 NFkB inh 44.9 | 697 NFkB conf 46.0
COc1ccc(/C=N/n2c(C)nc3ccccc3c2=O)cc1	esBAF inh inconclusive
CCCC(=O)NC(c1cccc([N+](=O)[O-])c1)c1ccc2cccnc2c1O (stereo not given)	none (no result: 697 NFkB inh, Jurkat NFkB inh, Gli-Sufu antag)
O=C(Oc1cccc(/C=N/Nc2nc(Nc3ccccc3)nc(N3CCOCC3)n2)c1)c1ccco1	697 NFkB inh 43.4 (no result: esBAF inh) | 697 NFkB conf 49.3
CC1CCc2c(sc(NC(=O)c3cccs3)c2C(=O)O)C1 (stereo not given)	none (no result: esBAF inh)
C[C@@H]1CCCCO[C@@H](CN(C)C(=O)c2ccccc2)[C@@H](C)CN([C@@H](C)CO)C(=O)c2cc(N(C)C)ccc2O1	none (no result: 697 NFkB inh, SMARCA2 activ, Jurkat NFkB inh, Gli-Sufu antag)
COc1cccc(/C=C2/SC(=S)N(CCCC(=O)Nc3ccc(O)cc3)C2=O)c1	697 NFkB inh 79.6 (no result: esBAF inh) | 697 NFkB conf 74.4
CCCCCN(C(=O)CCC(=O)OCc1cccc(Br)c1)c1c(N)n(CCCC)c(=O)[nH]c1=O	697 NFkB inh 35.2 | 697 NFkB conf inactive
C[C@@H]1CN([C@@H](C)CO)C(=O)c2cccc(NC(=O)Nc3ccc(F)cc3)c2O[C@H]1CN(C)CC1CCCCC1	none (no result: 697 NFkB inh, SMARCA2 activ, Jurkat NFkB inh, Gli-Sufu antag)
COc1ccccc1N=c1oc2cc(O)ccc2cc1C(N)=O	none
CNC(=S)N/N=C/c1cn(CCOc2cccc(OC)c2)c2ccccc12	697 NFkB inh 39.5 (no result: esBAF inh) | 697 NFkB conf inactive
O=C(NC1CCCC1)N1CCCCN2[C@@H](CO)[C@@H](c3ccc(/C=C/c4ccccc4)cc3)[C@@H]2C1	none (no result: 697 NFkB inh, SMARCA2 activ, Jurkat NFkB inh, Gli-Sufu antag)
COc1ccc(/C=C2/SC(=S)N(CCCC(=O)Nc3ccc(O)cc3)C2=O)cc1OC	697 NFkB inh 45.1 (no result: esBAF inh) | 697 NFkB conf 42.8
COc1ccc(/C=C2\SC(=O)N(CCCC(=O)Nc3ccc(C(=O)O)cc3)C2=O)cc1OC	697 NFkB inh 62.3 | 697 NFkB conf 70.8
COc1ccc(N=Nc2ccc(CO)cc2)cc1	none (no result: esBAF inh) | 697 NFkB conf inactive
COc1ccc(N=Nc2ccc3ccccc3c2)c(O)c1	none | 697 NFkB conf inactive
C/C(=N\Nc1ccc(C(=O)O)cc1)c1ccc(Br)cc1	none | 697 NFkB conf inactive
O=C(N/N=C/c1ccc[nH]1)c1ccccc1OCc1ccc(F)cc1	none
Cn1cnc(S(=O)(=O)N[C@H]2C=C[C@H](CC(=O)Nc3ccccc3)O[C@@H]2CO)c1	none (no result: 697 NFkB inh, SMARCA2 activ, Jurkat NFkB inh, Gli-Sufu antag)
Cc1ccc(NC(=S)Nc2ccc(S(=O)(=O)Nc3ncccn3)cc2)c(C)c1	697 NFkB inh 50 | 697 NFkB conf inactive
O=[N+]([O-])c1ccc(-c2nc3ccc([N+](=O)[O-])cc3[nH]2)cc1	none (no result: esBAF inh)
COc1cc(C2C(C#N)=C(N)Oc3cc(N)ccc32)cc(OC)c1OC (stereo not given)	697 NFkB inh 39.4, Gli-Sufu antag 55.5 | 697 NFkB conf 44.7
O=C(Nc1ccc([N+](=O)[O-])cc1Cl)c1cc(Cl)ccc1O	Gli-Sufu antag 56 | 697 NFkB conf inactive
Cc1c(CCC(=O)N2CCC[C@H]2C(=O)O)c(=O)oc2cc3oc4c(c3cc12)CCCC4	697 NFkB inh 60 (no result: SMARCA2 activ) | 697 NFkB conf 42
COC(=O)[C@H](C)NC(=O)Nc1cccc(C(F)(F)F)c1	697 NFkB inh 35.6 | 697 NFkB conf inactive
CN1C(=O)c2cc(NC(=O)C3CCCCC3)ccc2OC[C@@H]2O[C@@H](CC(=O)NCCc3ccncc3)CC[C@H]21	none (no result: 697 NFkB inh, SMARCA2 activ, Jurkat NFkB inh, Gli-Sufu antag)
CO[C@H]1CN(C)C(=O)c2ccc(NC(=O)C3CCCC3)cc2OC[C@H](C)N(C(=O)CC2CC2)C[C@H]1C	none (no result: 697 NFkB inh, SMARCA2 activ, Jurkat NFkB inh, Gli-Sufu antag)
Cc1nnc2ccc(-c3ccc(NC(=O)Cc4cccs4)cc3)nn12	697 NFkB inh 36 (no result: esBAF inh) | 697 NFkB conf inactive
Cc1ccccc1NC(=O)COC(=O)COc1ccc2c(c1)CCC2	none
Nc1nc(-c2ccco2)nn1C(=O)c1ccc(Cl)cc1	none (no result: esBAF inh)
O=c1c(-c2ccc(Br)cc2)coc2c(CN3CCOCC3)c(O)ccc12	none
COC(=O)[C@@]12OC[C@]34[C@H]([C@@H](O)[C@@H]1O)[C@@]1(C)C(=O)C(O[C@@H]5OC(CO)[C@@H](O)[C@@H](O)[C@@H]5O)=C[C@@H](C)[C@@H]1C[C@H]3OC(=O)[C@H](OC(=O)/C=C(\C)C(C)(C)OC(C)=O)[C@@H]24 (stereo not given in full)	697 NFkB inh 44.4 (no result: esBAF inh, SMARCA2 activ) | 697 NFkB conf 80.2
CCCn1cc(SCC(=O)Nc2cc(C)on2)c2ccccc21	none
COc1cccc(/C=C2\SC(=S)N(CCCC(=O)Nc3ccc(C(=O)O)cc3)C2=O)c1	697 NFkB inh 53.4 | 697 NFkB conf 60.6
O=C(C[C@H]1CC[C@H](NC(=O)c2ccncc2)[C@@H](CO)O1)Nc1ccccc1	none (no result: 697 NFkB inh, SMARCA2 activ, Jurkat NFkB inh, Gli-Sufu antag)
COc1cc(-c2ccc(NC(=O)NC3CC3)c(OC)c2)ccc1NC(=O)NC1CC1	none (no result: esBAF inh, Gli-Sufu antag) | 697 NFkB conf inactive
C#CCN(Cc1ccccc1)S(=O)(=O)C=C	697 NFkB inh 35.7 (no result: esBAF inh) | 697 NFkB conf 30.5
COc1ccc(/C=C2\SC(=S)N(CCC(=O)Nc3ccc(O)cc3)C2=O)cc1	697 NFkB inh 47.5 | 697 NFkB conf 37.5
C/C(=N/NS(=O)(=O)c1ccc(C)cc1)c1c(O)c2ccccc2oc1=O	none
Cc1ccc(C)c(Nc2nn3c(=O)c4ccc(C(=O)NCc5cccnc5)cc4nc3s2)c1	697 NFkB inh 43.3 | 697 NFkB conf inactive
C[C@H](CO)N1C[C@H](C)[C@H](CN(C)C(=O)c2ccccc2)OCCCC[C@H](C)Oc2ccc(NS(=O)(=O)c3ccccc3)cc2C1=O	none (no result: 697 NFkB inh, SMARCA2 activ, Jurkat NFkB inh, Gli-Sufu antag)
CCc1ccccc1NC(=O)CSc1nnc([C@@H]2CCCN2C(=O)OC(C)(C)C)o1	697 NFkB inh 36 | 697 NFkB conf inactive
CCOc1ccc2nc(NC(=O)c3ccccn3)sc2c1	none | 697 NFkB conf inactive
CC(C)NC(=O)Nc1ccc2c(c1)C(=O)N(C)[C@H]1CC[C@@H](CC(=O)Nc3ccccc3)O[C@@H]1CO2	none (no result: 697 NFkB inh, SMARCA2 activ, Jurkat NFkB inh, Gli-Sufu antag)
COc1ccc(-c2ccc(N(C)C)cc2)cc1[C@H]1[C@H]2C=CC[C@@H](C)[C@@H]2C(=O)N1Cc1ccccc1	697 NFkB inh 51 | 697 NFkB conf 36
OC(c1ccccc1)(c1ccccc1)C1CCN(CCCNc2cccc(OC(F)(F)F)c2)CC1	none (no result: esBAF inh, 697 NFkB inh, Jurkat NFkB inh, Gli-Sufu antag)
O=C(NC1CCCc2c1cnn2-c1ccccc1F)c1ccccn1 (stereo not given)	none | 697 NFkB conf inactive
O=C(CCCN1C(=O)S/C(=C/C=C/c2ccccc2)C1=O)Nc1ccc(C(=O)O)cc1	697 NFkB inh 49 | 697 NFkB conf 49
COc1cccc(/C=C2\SC(=S)N(CCCC(=O)NC3=NCCS3)C2=O)c1	697 NFkB inh 42.1 | 697 NFkB conf 50.7
Cn1cnc(CCNC(=O)C[C@@H]2CC[C@@H]3[C@H](COC[C@@H](O)CN3C(=O)Nc3ccc(F)cc3)O2)c1	none (no result: 697 NFkB inh, SMARCA2 activ, Jurkat NFkB inh, Gli-Sufu antag)
O=C(Nc1sc2c(c1C(=O)O)CCCCC2)c1cccs1	none (no result: esBAF inh)
